# From PubChem BioAssay AID1159506 (National Center for Advancing Translational Sciences (NCATS), 2015)
# Whole data set: some 59,000 sequences, median the read-out near -0.00055, cut for the lowest 2% near -2. Only a selection was taken, and the lowest values are over-represented in it overall.
# Experiment: Identification of proteins required for the processing of the EWS-FLI1 nascent transcript;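 note: robust z of luciferase light less the median z of siRNAs with the same seed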
# Details: TC32 Ewing sarcoma NR0B1-luc vs CMV-luc (EWS-FLI1 target promoter against control promoter), 48 h; screened at 20 nM (by protocol)
# Experimental: Ewing sarcoma (ES) cells depend on the EWS-FLI1 fusion transcription factor for cell survival. Using an assay of EWS-FLI1 activity and genome-wide siRNA screening we have identified proteins required for the processing of the EWS-FLI1 nascent transcript. Parallel genome-wide siRNA-mediated RNAi screens were conducted in Ewing sarcoma TC32 cell lines expressing a luciferase (luc) reporter protein driven by either the promoter of the EWS-FLI1 target gene NR0B1 (TC32-NR0B1-luc) or the CMV promoter (TC32-CMV-luc). Luciferase activity was assessed 48 hours post siRNA-transfection.
# Twenty microl of serum-free media containing Lipofectamine RNAiMax (0.05 microl) was added to wells containing siRNA (0.8 pmol). Lipid and siRNA were allowed to complex for 45 min at ambient temperature before addition of 600 cells in RPMI-1640, 20% FBS to yield final transfection mixtures containing 20 nM siRNA in RPMI-1640, 10% FBS. Luciferase expression was measured using OneGlo (Promega, Madison, WI). The genome-wide screening campaign was conducted using Ambion's human genome library version 4.1 (Ambion, Austin TX). This library targets approximately 21000 human genes, three siRNAs per gene. Each siRNA is arrayed in an individual well of a 384-well plate. Parallel transfections were conducted in TC32-NR0B1-luc and TC32-CMV-luc cell lines and luciferase expression (OneGlo, Promega) was assayed 48 h later on a PerkinElmer Envision 2104 Multilabel plate reader (PerkinElmer, Waltham, MA). Qiagen's AllStars Negative control was incorporated on all screening plates for normalization (16 wells per plate). Qiagen, Germantown, MDsiGL4 was incorporated as a positive transfection control (16 wells per plate) on all plates. […] The raw luciferase data for the NR0B1- and CMV-luc screens were normalized and z-score-MAD transformed using standard methods (Chung et al., 2008). The miRNA-like seed sequence of every siRNA was determined and the median z-score for all siRNA sequences with the same seed sequence was calculated. This z-score was subtracted from the z-score associated with each siRNA with that seed sequence to generate a seed-adjusted z-score value (Z) that was used when the results for the three siRNAs corresponding to each gene were compared (Marine et al., 2012)
row,Sequence,seed-corrected z-score
1,UUCUUUGCACGAAUGUCCG against PRPF6,-1.74
2,UGUCUGAUUCAUUAUGAGC against CCDC74A,-0.71
3,ACGAUUACAACUUCGAUCC against DOCK7,1.63
4,UAUACUUCCCAAGAAGUCC against FAM217B,0.596
5,UACGUUUUCAGAGUAUCAC against PDCD10,0.491
6,UCUCCUCAAAGCACCAGCC against LOC653712,-0.019
7,UUAAUUACUCUCUUCAAUG against UGT2B7,-0.533
8,UGUCAAAUGAAAUUCCUUC against DHX38,-0.779
9,AGUGGAAACAGGAUGGAUG against GAL3ST4,-0.271
10,UCUUUGAACAGGAUAAACC against HNRNPAB,0.756
11,UUCUCCUUCAUCAAGUUCA against S100A7L2,0.705
12,AACUUGAUCAAGUAGCUCG against EBLN1,-0.0938
13,UUCCGGUAGAAGAUGAGCC against SHMT2,0.314
14,UAGGUGAACAUCAUGACGC against ITGB5,-0.131
15,AUAGUCAGCUGUGCUCUGC against FLJ16423,-0.343
16,UCUGUUCGAUCAUCCGUGC against ACP6,-0.281
17,UUUCCUGUAAAUCCCACAG against TSSC1,0.399
18,UGAACUGCCUGGUCUGUCG against PDE6G,-0.214
19,UACCAGAUGUCUUUUGUGC against IL33,0.0107
20,UUAGGGUCAGGAGCAGACA against CYP2F1,-0.167
21,UCCGGAGUAAGCUUCAACC against DHX9,-0.429
22,UCAUUGAUCUAAAACGACC against PPFIA1,0.863
23,UGAACUUCUGGAGUCCCUC against CCDC115,1.1

row,Sequence,seed-corrected z-score
1,UUCAUAGCCUCUUCAAUGG against SPAG7,-1.44
2,AUACUUGCAGGUGUCAUUG against CD300A,-0.484
3,UACCAGUCAGGGUCUUCAC against UBC,-8.62
4,AUAGUUCGGAUCACAAUGC against NPSR1,0.18
5,UUUCCUCUUAGUCAACUUC against CHIC1,-0.602
6,AAUGUGAUCAAAAAUAGCC against NAT2,0.2
7,UCUGCGUUCUGAUUGGUGG against ANKRD55,-4.59
8,UGGGAUCUCAGCUGUAUCC against XAGE1E,-2.37
9,UCAGGGUCCAUUGUCACCA against IGSF23,-0.567
10,UCUGUUGGUACUGUGCAGG against PPA1,-1.37
11,AAACCAAGUAGCUUGAUGU against LOC647275,0.229
12,UUAGGGCUUGGUAUAGAGG against ST18,0.568
13,UUUAGUAACAGCCCAGUUC against CCDC36,-0.277
14,UAAAUAGCAAAUUGCAUAC against DNAJB3,1.32
15,UCCAUGGUACUUCUUAUGC against TMEM127,-2.9
16,UGAUGAUACACUGCAAGUC against IGSF3,-2.96
17,UUCAUAUACAGCACAAUAC against CD58,1.5
18,UUCUACUCUAGCAAUUUCC against NDC80,-2.12
19,UUUCUGAGGAGACAACUCU against ANKRD36B,0.345
20,UAUGCUUUUAGACGAUUGG against ASB14,-0.444
21,UGAAGGGAUAGUUUCUCUG against FZD10-AS1,-0.829
22,UCUCUGAUGAGCAUUAAGG against ZNF26,-0.977
23,AUCGCUGUUAAGAAGCUCC against CIITA,-0.918

row,Sequence,seed-corrected z-score
1,UACUGCUUCGUAUCUGUCC against PIH1D2,-2.13
2,UCUCCUCCUCGAAAAGUGC against SLC12A7,0.16
3,UCCUGGUUAAAUAGGAAGG against BLID,-0.822
4,AGAUCUAAUAACAAUAAGC against EIF2S3,-2.28
5,AUGUUUGACAUUGUCCACG against KPNA2,-2.38
6,UUAUUUAUCUGAGUUGUGA against NFIA-AS1,-2.52
7,UGUAUAGAAAAAUUCACGC against CRY1,0.235
8,UAUCGCUCCUGACUAUUGC against PPP1R10,-0.157
9,AUUGUAACCAGUCACGUAC against FLRT3,0.235
10,ACUUUUUACCUCCUCAUUC against OR4E2,1.72
11,UAGGGUACAUCGUAGGGAG against MYO15A,-0.369
12,UUGGACAUGAUGAAAUUCC against EML3,0.0247
13,AUCUUGGACAGUAUCAGCC against IQCF1,-2.36
14,UAUGGUGUUGAGCUCAGCG against SLC12A3,0.228
15,AAACUUAUACUUCUGGUAC against VBP1,-0.149
16,UGAAUGACAUCCACUACCU against OR6K2,1.02
17,UAGGUCUUAGGAGUCAUCU against RPL9P25,-2.06
18,UAUGAGGUAAAGUGGGAAG against LCE2A,-2.17
19,AGAUGAAAAAGUAAGGCCG against TRIM58,-0.628
20,UCAGGAUAUAGUUUAGGAC against TMEM144,0.846
21,UGGGCUUGUAGAAGUGUCU against DGAT1,-0.22
22,UAAGGGUCAAUGCAGUAGU against ZAR1L,-0.414
23,UCCCGGGACAGCAUGUAGU against USP17L9P,0.146

row,Sequence,seed-corrected z-score
1,UCUGUCUUCCCAUAGGAUG against LOC440040,-2.05
2,UUGGUUAACCAGGUUCACC against LOC390282,-2.14
3,AAUAUCAAUACGAUCUCUG against SNAP23,-0.225
4,AAGGUGUUUCGAGUUAUGC against POLR2J,-0.205
5,AUACUGGACACUCUUGCCG against RNF5,-2.86
6,UGCUCUUUUGCUUACGUGG against GAB1,-1.74
7,AAACUGCUUCCGGACAUUG against ACAD8,-1.71
8,UCCAGAUUCAAAAUGUCUU against NKX2-3,0.184
9,AAUCGGAUUUUGUUGAGUC against SOWAHC,-0.193
10,AUCAUUCACAGGGAGGUCC against OAZ2,1.3
11,AAAGUAAAGAUAUGCGUGU against TBX21,1.07
12,UUGGAAGUCACAGUCAUCC against CST7,-0.103
13,AAGUUACCCACGUAGAUGC against SRSF1,-1.35
14,UAGGCAAACAUGCACCUGG against POLG,-0.765
15,UACCGGAAAGACAAGAUAG against CRYBG3,0.146
16,AUCUCAUAAAAGAUCAUCC against NUTM1,-0.0209
17,UGUCUUCUCAUGCAGUUUC against ACSF2,-0.5
18,UUCUUUAUCCUUAGUCCUC against NFATC2IP,-3.11
19,UUGUUAUGAAUGUACAUCG against TMEM181,-5
20,AAUGAUCACAUCGAUAGUG against SGMS2,-2.21
21,UAGGAGAUAGCGAUGACCA against NPBWR1,0.302
22,AAGCGGUUAACGAAAAGGC against SLC2A1,1.37
23,UCUUUUUGUAGGUCUCUGC against RCN3,-3.02

row,Sequence,seed-corrected z-score
1,UUGCGGGUGACAAUCUCCC against CROCC,0.165
2,AGCAUCUUGACAUUCAUCU against MYL4,-0.225
3,UACUAGAUGUGGUGCAUCC against RPS6KA3,0.496
4,UCUUUAUCAAGUUUACAGG against LANCL3,-0.0126
5,AAUAAAAAUGACAGUUUCC against BTN2A2,0.474
6,UAUGACAUCGGAGACCUUC against MEN1,0.259
7,UUGUUCCUCAGGUCAAGUG against GAB2,1.13
8,UUUGCGGUCACAAUUGGGC against IGFBP5,-0.759
9,AAGUUGAAGAUAAGAGUCC against C11orf63,-0.178
10,AAGUUGCUCAGAAACUUGG against WNT9B,-3.07
11,UGAGAUGAACUGAUCUUGC against OR10W1,0.324
12,UUGAGUAAGAGAUGGACCC against ZNF184,-0.444
13,UUGUAUCCAAAGAUGAUUC against PLXDC2,-0.0677
14,UUCUCUAUCUCAUGAAUCC against RAB19,0.0141
15,AUAAGCAACACCAUUAUGG against BOLL,1.08
16,UCUCGUUCAGUUAUCUGCC against HECW2,0.826
17,UUCACGUUCAUUGCAGUCU against RAB5C,-1.4
18,UCCCGGAAAGCCUUCAUGG against INF2,-0.589
19,UCACUGUCGCCGUCAAAGC against CCKBR,-2.68
20,UCUGGACACGGCUUAUUGC against C17orf58,0.125
21,UCACGAACUGGACUUUACC against GRM7,-0.806
22,UGCAUUCCGGCUGUGAUCG against LINC00152,-0.804
23,UGGUGUAACUUCAACAUCG against ATP13A4,-2.09

row,Sequence,seed-corrected z-score
1,ACAGGCUUUAUCAUACUGC against ZXDC,-0.245
2,UACUGAGAUAGUCAAAUUC against CYB5D1,-0.0466
3,UAAGCUAUUUCCUCGGCUC against MTCH2,0.402
4,ACGGAUUCUAGUUUAGAUG against KIAA0232,2.72
5,UACUACACUAUUCUUCAGG against TADA1,-0.3
6,UGUGGUAUUUAGUUGUUCG against PRMT2,-0.735
7,UCUGGAGUGUUUGGGCUGC against CICP18,-3.73
8,UGAUUGUUGACUGACGAUG against DMXL1,1.23
9,UGAUAUAGGAGUUAGACUG against KRTAP2-2,0.0896
10,UUCUGACUGAGAGCUAUGG against BNIP3L,-0.338
11,UGUUGAGUAAGGAGGGACC against HSPB8,-0.073
12,UUUUAUUCUUUCGCUUUUU against MEAF6,-1.39
13,UUGUAUACAAGUGUCCACC against KCTD6,-2.54
14,AAACGGUACAGAGCGCUGC against C1orf233,-1.64
15,UCAGUUGCUUAUGAUAGUC against CCDC73,-2.71
16,AGGUCUUCAAAUACCGUUG against LACTB2,-2.32
17,UUCACUGUCAGUCCGAUGG against COPZ1,-3.71
18,UCAACAUUAGGUUUCUUAG against TAF9B,0.431
19,UCACGUUUCACCAAGAUGC against EIF4A3,-2.2
